# Experimental data as given in PubChem BioAssay (NCI).
# “And” between values parts separate entries of the source, which are not always exact repeats. Identical values can stand only once. The panel holds about 83,000 compounds, 20% with a hit somewhere; the sample as a whole holds those more often.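 How to read the values: 0–100, growth inhibition (40 = 60% inhibited); 0, no net growth; -100 to 0, cell death (-40 = 40% of starting cells died; -100 = all dead).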 Unmarked numbers belong to inactive results. The source made the active and inactive calls. How the source made its calls: active means growth percent below 10; inactive means the rest.
# Assays:
# Test in all cases: NCI-60 one-dose screen, 48 h (100 = growth as untreated, 0 = no growth, -100 = all killed)
# SR leukemia = tested on: SR leukemia
# RPMI-8226 leukemia = conditions: 10 µM unless noted
# OVCAR-8 ovarian = tested on: OVCAR-8 ovarian
# OVCAR-5 ovarian = tested on: OVCAR-5 ovarian
# OVCAR-4 ovarian = tested on: OVCAR-4 ovarian
# SK-OV-3 ovarian = tested on: SK-OV-3 ovarian
# IGROV1 ovarian = tested on: IGROV1 ovarian
# OVCAR-3 ovarian = tested on: OVCAR-3 ovarian
# HS 578T breast = tested on: HS 578T breast
# NCI/ADR-RES ovarian = tested on: NCI/ADR-RES ovarian
# T-47D breast = conditions: 10 µM unless noted
# BT-549 breast = tested on: BT-549 breast
# MDA-MB-435 melanoma = tested on: MDA-MB-435 melanoma
# SW-620 colon = tested on: SW-620 colon
# MCF7 breast = tested on: MCF7 breast
# HCT-116 colon = tested on: HCT-116 colon
# HCC-2998 colon = conditions: 10 µM unless noted
# KM12 colon = conditions: 10 µM unless noted
structure (smiles),measurement,setting,value
COc1ccc(/C(C#N)=C/c2ccccn2)cc1,growth,SR leukemia; 10 µM unless noted,91.1% and 87.7%
same,growth,RPMI-8226 leukemia,93.8%
same,growth,OVCAR-8 ovarian; 10 µM unless noted,103% and 110%
same,growth,OVCAR-5 ovarian; 10 µM unless noted,110% and 107%
same,growth,OVCAR-4 ovarian; 10 µM unless noted,96.1% and 93.9%
same,growth,SK-OV-3 ovarian; 10 µM unless noted,111% and 126%
same,growth,IGROV1 ovarian; 10 µM unless noted,115% and 113%
same,growth,OVCAR-3 ovarian; 10 µM unless noted,110% and 130%
same,growth,HS 578T breast; 10 µM unless noted,104% and 309%
same,growth,NCI/ADR-RES ovarian; 10 µM unless noted,101% and 54.3%
same,growth,T-47D breast,88.7% and 115%
same,growth,BT-549 breast; 10 µM unless noted,103%
same,growth,MDA-MB-435 melanoma; 10 µM unless noted,97% and 106%
same,growth,SW-620 colon; 10 µM unless noted,112% and 130%
same,growth,MCF7 breast; 10 µM unless noted,104% and 102%
same,growth,HCT-116 colon; 10 µM unless noted,96.3% and 104%
same,growth,HCC-2998 colon,97.7% and 103%
CC(=O)Nc1cc(S(=O)(=O)O)cc2cc(S(=O)(=O)O)c(N=Nc3ccccc3)c(O)c12,growth,SR leukemia; 10 µM unless noted,98.8% and 92.1%
same,growth,RPMI-8226 leukemia,104% and 96.3%
same,growth,OVCAR-8 ovarian; 10 µM unless noted,109% and 99.5%
same,growth,OVCAR-5 ovarian; 10 µM unless noted,122% and 113%
same,growth,OVCAR-4 ovarian; 10 µM unless noted,109%
same,growth,SK-OV-3 ovarian; 10 µM unless noted,128% and 104%
same,growth,IGROV1 ovarian; 10 µM unless noted,117% and 101%
same,growth,OVCAR-3 ovarian; 10 µM unless noted,121% and 109%
same,growth,HS 578T breast; 10 µM unless noted,92.9% and 103%
same,growth,NCI/ADR-RES ovarian; 10 µM unless noted,107% and 105%
same,growth,T-47D breast,109% and 85.9%
same,growth,BT-549 breast; 10 µM unless noted,107% and 117%
same,growth,MDA-MB-435 melanoma; 10 µM unless noted,108% and 112%
same,growth,SW-620 colon; 10 µM unless noted,104% and 102%
same,growth,MCF7 breast; 10 µM unless noted,102% and 91.9%
same,growth,HCT-116 colon; 10 µM unless noted,93.2% and 123%
same,growth,HCC-2998 colon,99.6% and 99.1%
same,growth,KM12 colon,107% and 106%
O=[N+]([O-])c1ccc(Oc2ccccc2)cc1,growth,SR leukemia; 10 µM unless noted,89.7% and 102%
same,growth,RPMI-8226 leukemia,79% and 93.9%
same,growth,OVCAR-8 ovarian; 10 µM unless noted,109% and 103%
same,growth,OVCAR-5 ovarian; 10 µM unless noted,96.1% and 97.3%
same,growth,OVCAR-4 ovarian; 10 µM unless noted,113% and 121%
same,growth,SK-OV-3 ovarian; 10 µM unless noted,109% and 103%
same,growth,IGROV1 ovarian; 10 µM unless noted,84.4% and 104%
same,growth,OVCAR-3 ovarian; 10 µM unless noted,111%
same,growth,HS 578T breast; 10 µM unless noted,100%
same,growth,NCI/ADR-RES ovarian; 10 µM unless noted,96.2% and 107%
same,growth,T-47D breast,116% and 100%
same,growth,BT-549 breast; 10 µM unless noted,83.9% and 106%
same,growth,MDA-MB-435 melanoma; 10 µM unless noted,101% and 131%
same,growth,SW-620 colon; 10 µM unless noted,95.7% and 94.1%
same,growth,MCF7 breast; 10 µM unless noted,105% and 95.2%
same,growth,HCT-116 colon; 10 µM unless noted,98.2% and 106%
same,growth,HCC-2998 colon,102% and 105%
CC(C)(C)c1cc(NC(=O)Cc2ccc(-c3cnc4cc(-c5cnn(CCN6CCOCC6)c5)ccc4n3)cc2)no1,growth,SR leukemia; 10 µM,9.16% (active)
same,growth,SR leukemia; 30 µM,8.04% (active)
same,growth,RPMI-8226 leukemia,22.5%
same,growth,OVCAR-8 ovarian; 10 µM,18.6%
same,growth,OVCAR-8 ovarian; 30 µM,26.1%
same,growth,OVCAR-5 ovarian; 10 µM,24.2%
same,growth,OVCAR-5 ovarian; 30 µM,20.1%
same,growth,OVCAR-4 ovarian; 10 µM,10.1%
same,growth,OVCAR-4 ovarian; 30 µM,22.9%
same,growth,SK-OV-3 ovarian; 10 µM,-14.1% (active)
same,growth,SK-OV-3 ovarian; 30 µM,9.27% (active)
same,growth,IGROV1 ovarian; 10 µM,-7.95% (active)
same,growth,IGROV1 ovarian; 30 µM,-9.55% (active)
same,growth,OVCAR-3 ovarian; 10 µM,28.4%
same,growth,OVCAR-3 ovarian; 30 µM,22%
same,growth,HS 578T breast; 10 µM,-5.25% (active)
same,growth,HS 578T breast; 30 µM,3.43% (active)
same,growth,NCI/ADR-RES ovarian; 10 µM,12.8%
same,growth,NCI/ADR-RES ovarian; 30 µM,16.9%
same,growth,BT-549 breast; 10 µM,22%
same,growth,BT-549 breast; 30 µM,32.9%
same,growth,MDA-MB-435 melanoma; 10 µM,19.1%
same,growth,MDA-MB-435 melanoma; 30 µM,19.6%
same,growth,SW-620 colon; 10 µM,15.5%
same,growth,SW-620 colon; 30 µM,18.8%
same,growth,MCF7 breast; 10 µM,35.4%
same,growth,MCF7 breast; 30 µM,33.8%
same,growth,HCT-116 colon; 10 µM,14.9%
same,growth,HCT-116 colon; 30 µM,24.3%
Nc1nc(SC/C=C/CCl)c2[nH]cnc2n1,growth,SR leukemia; 10 µM unless noted,77.5%
same,growth,RPMI-8226 leukemia,100%
same,growth,OVCAR-8 ovarian; 10 µM unless noted,103% and 97.6%
same,growth,OVCAR-5 ovarian; 10 µM unless noted,109% and 101%
same,growth,OVCAR-4 ovarian; 10 µM unless noted,116% and 100%
same,growth,SK-OV-3 ovarian; 10 µM unless noted,99.4% and 112%
same,growth,IGROV1 ovarian; 10 µM unless noted,114% and 97.3%
same,growth,OVCAR-3 ovarian; 10 µM unless noted,117% and 120%
same,growth,HS 578T breast; 10 µM unless noted,112% and 125%
same,growth,NCI/ADR-RES ovarian; 10 µM unless noted,103% and 106%
same,growth,T-47D breast,108% and 92.9%
same,growth,BT-549 breast; 10 µM unless noted,103% and 126%
same,growth,MDA-MB-435 melanoma; 10 µM unless noted,105% and 101%
same,growth,SW-620 colon; 10 µM unless noted,105% and 106%
same,growth,MCF7 breast; 10 µM unless noted,125% and 85.4%
same,growth,HCT-116 colon; 10 µM unless noted,104% and 105%
same,growth,HCC-2998 colon,101% and 103%
same,growth,KM12 colon,107% and 111%
